From ChEMBL document CHEMBL5308504, “Tm Shift (DSF) assay results for EUbOPEN Chemogenomics Library” (2023)

How the values were obtained:
Conditions in all cases: Compound concentration 20.0 uM, Protein concentration 2.0 uM, Result type QC Liability
[1] = target: Tyrosine-protein kinase ABL1 (Homo sapiens) (UniProt P00519)
[2] = target: Cyclin-dependent kinase 2 (Homo sapiens) (UniProt P24941)
[3] = target: Casein kinase I isoform delta (Homo sapiens) (UniProt P48730)
[4] = target: Glycogen synthase kinase-3 beta (Homo sapiens) (UniProt P49841)
[5] = target: Mitogen-activated protein kinase 1 (Homo sapiens) (UniProt P28482)
[6] = target: T1, Aurora kinase A (Homo sapiens) (UniProt O14965)
T1 sequence (whole entry): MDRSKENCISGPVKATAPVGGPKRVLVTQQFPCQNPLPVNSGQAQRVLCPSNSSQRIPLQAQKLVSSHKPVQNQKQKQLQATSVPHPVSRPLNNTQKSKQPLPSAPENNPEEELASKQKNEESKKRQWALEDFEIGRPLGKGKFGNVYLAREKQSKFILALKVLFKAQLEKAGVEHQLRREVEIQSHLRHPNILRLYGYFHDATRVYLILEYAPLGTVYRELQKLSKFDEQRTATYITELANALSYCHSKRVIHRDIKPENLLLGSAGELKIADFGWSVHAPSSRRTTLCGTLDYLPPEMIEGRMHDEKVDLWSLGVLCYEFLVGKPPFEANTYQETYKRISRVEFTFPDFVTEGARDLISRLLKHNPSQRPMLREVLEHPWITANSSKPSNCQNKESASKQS

Sequence of Casein kinase I isoform delta (Homo sapiens) (P48730 whole entry, looked up, canonical isoform): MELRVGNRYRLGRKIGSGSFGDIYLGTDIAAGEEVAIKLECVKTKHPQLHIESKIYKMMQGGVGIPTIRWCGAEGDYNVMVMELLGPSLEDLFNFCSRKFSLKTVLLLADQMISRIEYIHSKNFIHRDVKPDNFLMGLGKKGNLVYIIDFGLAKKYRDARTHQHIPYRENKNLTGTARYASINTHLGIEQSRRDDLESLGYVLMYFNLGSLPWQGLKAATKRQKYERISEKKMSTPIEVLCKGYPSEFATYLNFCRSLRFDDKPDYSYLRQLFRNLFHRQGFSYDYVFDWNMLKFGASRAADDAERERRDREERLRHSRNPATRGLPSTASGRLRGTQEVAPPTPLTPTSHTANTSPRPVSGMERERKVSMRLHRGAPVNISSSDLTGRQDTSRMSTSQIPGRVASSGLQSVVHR
Sequence of Tyrosine-protein kinase ABL1 (Homo sapiens) (P00519 whole entry): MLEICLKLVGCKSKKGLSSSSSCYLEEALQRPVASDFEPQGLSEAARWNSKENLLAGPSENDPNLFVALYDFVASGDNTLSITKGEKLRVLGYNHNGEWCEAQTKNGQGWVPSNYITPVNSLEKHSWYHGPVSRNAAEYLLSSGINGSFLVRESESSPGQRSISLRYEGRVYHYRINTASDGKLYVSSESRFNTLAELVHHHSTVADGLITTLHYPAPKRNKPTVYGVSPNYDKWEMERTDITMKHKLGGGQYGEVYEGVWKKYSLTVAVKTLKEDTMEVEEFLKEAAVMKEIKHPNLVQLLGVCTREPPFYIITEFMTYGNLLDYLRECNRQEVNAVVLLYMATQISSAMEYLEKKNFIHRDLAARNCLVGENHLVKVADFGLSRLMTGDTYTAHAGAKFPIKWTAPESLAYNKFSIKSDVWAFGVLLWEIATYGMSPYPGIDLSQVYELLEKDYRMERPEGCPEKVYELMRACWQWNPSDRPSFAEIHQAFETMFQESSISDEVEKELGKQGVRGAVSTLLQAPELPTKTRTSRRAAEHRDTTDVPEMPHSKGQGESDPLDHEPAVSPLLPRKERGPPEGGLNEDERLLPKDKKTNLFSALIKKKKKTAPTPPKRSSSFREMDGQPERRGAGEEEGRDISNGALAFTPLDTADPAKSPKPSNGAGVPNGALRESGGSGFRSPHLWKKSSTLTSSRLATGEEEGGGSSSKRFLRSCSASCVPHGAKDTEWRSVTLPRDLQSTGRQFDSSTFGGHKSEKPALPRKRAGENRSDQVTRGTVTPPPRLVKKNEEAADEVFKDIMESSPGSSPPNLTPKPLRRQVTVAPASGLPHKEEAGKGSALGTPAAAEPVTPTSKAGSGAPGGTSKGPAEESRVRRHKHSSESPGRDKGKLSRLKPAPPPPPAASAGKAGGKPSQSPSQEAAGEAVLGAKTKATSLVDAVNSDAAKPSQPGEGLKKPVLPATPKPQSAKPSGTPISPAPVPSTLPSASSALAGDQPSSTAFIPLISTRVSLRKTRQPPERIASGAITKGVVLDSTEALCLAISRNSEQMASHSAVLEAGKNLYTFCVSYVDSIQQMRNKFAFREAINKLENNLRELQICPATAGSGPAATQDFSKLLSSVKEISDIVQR
Sequence of Glycogen synthase kinase-3 beta (Homo sapiens) (P49841 whole entry, looked up): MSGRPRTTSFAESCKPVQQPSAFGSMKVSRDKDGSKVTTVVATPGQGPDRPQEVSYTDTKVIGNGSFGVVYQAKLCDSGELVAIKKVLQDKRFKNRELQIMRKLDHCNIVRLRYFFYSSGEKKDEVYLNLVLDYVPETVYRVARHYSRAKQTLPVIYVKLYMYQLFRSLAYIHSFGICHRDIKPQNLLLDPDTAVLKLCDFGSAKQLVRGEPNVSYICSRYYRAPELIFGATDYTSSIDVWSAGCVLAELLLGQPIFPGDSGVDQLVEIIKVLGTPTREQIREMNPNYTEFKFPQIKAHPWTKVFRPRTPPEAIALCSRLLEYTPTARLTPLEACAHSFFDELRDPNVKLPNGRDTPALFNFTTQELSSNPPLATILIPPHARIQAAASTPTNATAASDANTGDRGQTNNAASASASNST
Sequence of Mitogen-activated protein kinase 1 (Homo sapiens) (P28482 whole entry): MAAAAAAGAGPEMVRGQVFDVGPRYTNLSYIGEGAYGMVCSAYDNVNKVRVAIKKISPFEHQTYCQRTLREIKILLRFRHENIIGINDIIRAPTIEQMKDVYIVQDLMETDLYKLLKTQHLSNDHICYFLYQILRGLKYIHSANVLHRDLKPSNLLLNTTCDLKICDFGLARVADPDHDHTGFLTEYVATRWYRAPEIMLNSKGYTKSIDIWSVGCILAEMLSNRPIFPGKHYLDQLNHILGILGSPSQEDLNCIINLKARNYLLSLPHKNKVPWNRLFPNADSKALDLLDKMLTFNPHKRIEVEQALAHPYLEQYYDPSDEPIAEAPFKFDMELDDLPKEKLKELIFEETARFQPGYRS

`CC1(C)CCC(CN2CCN(c3ccc(C(=O)NS(=O)(=O)c4ccc(NCC5CCOCC5)c([N+](=O)[O-])c4)c(Oc4cnc5[nH]ccc5c4)c3)CC2)=C(c2ccc(Cl)cc2)C1` gave a ΔTm [1] of -0.27 °C, a ΔTm [2] of 1.18 °C and a ΔTm [3] of -0.88 °C. The ΔTm [4] was -0.99 °C, the ΔTm [5] was 0.48 °C and the ΔTm [6] was 0.44 °C.
In the case of `Cc1c(N2CCNCC2)nc2ccc(Br)cc2c1C(=O)NC[C@H](CCC(=O)O)c1ccccc1Cl`, the ΔTm [1] is reported as 0.01 °C, the ΔTm [2] is reported as 0.4 °C and the ΔTm [3] is reported as 0.62 °C. It also gave a ΔTm [4] of 0.03 °C, a ΔTm [5] of 0.18 °C and a ΔTm [6] of 0.41 °C.
In the case of `N=C(N)Nc1cc(C2CCNCC2)cc(C(F)(F)F)c1`, the ΔTm [1] is reported as 0.05 °C, the ΔTm [2] is reported as 0.64 °C and the ΔTm [3] is reported as 0.15 °C. For the same molecule, the ΔTm [4] was -0.15 °C, the ΔTm [5] was 0.15 °C and the ΔTm [6] was -0.12 °C.
With `CC(C=CC1=C(C)CCCC1(C)C)=CC=CC(C)=CC(=O)O` the ΔTm [1] was 0.39 °C, the ΔTm [2] was 0.25 °C and the ΔTm [3] was 0.93 °C. The ΔTm [4] was -0.56 °C, the ΔTm [5] was 0.1 °C and the ΔTm [6] was -3.01 °C.
`O=C(O)Cc1cc(I)c(Oc2ccc(O)c(I)c2)c(I)c1` was tested, and the ΔTm [1] was -0.37 °C, the ΔTm [2] was 0.49 °C and the ΔTm [3] was 0.22 °C. For the same molecule, the ΔTm [4] was -0.68 °C, the ΔTm [5] was -1.09 °C and the ΔTm [6] was 3.86 °C.
For `CNC(=O)COc1cc2cc(Nc3nc(N4C[C@H](C)C[C@H](C)C4)ncc3Cl)ccc2n(C)c1=O`, the ΔTm [1] was -0.28 °C, the ΔTm [2] was 0.46 °C and the ΔTm [3] was 0.11 °C. For the same molecule, the ΔTm [4] was -0.11 °C, the ΔTm [5] was 0.15 °C and the ΔTm [6] was 0.07 °C.
In the case of `CN[C@@H](C)C(=O)N[C@H](C(=O)N1CCC[C@H]1C(=O)N[C@@H]1CCCc2ccccc21)C1CCCCC1`, the ΔTm [1] is reported as 0.2 °C, the ΔTm [2] is reported as 0.07 °C and the ΔTm [3] is reported as 1.13 °C. For the same molecule, the ΔTm [4] was -0.99 °C, the ΔTm [5] was 0.48 °C and the ΔTm [6] was -0.97 °C.
For `O=C1CCCc2[nH]c(-c3ccnc(NCC4CC4)c3)c(Nc3ccccc3)c21`, the ΔTm [1] was -0.41 °C, the ΔTm [2] was 0.46 °C and the ΔTm [3] was 3.16 °C. The ΔTm [4] was 1.37 °C, the ΔTm [5] was -0.73 °C and the ΔTm [6] was 0.11 °C.
In the case of `C=CC[C@@H]1/C=C(\C)C[C@H](C)C[C@H](OC)[C@H]2O[C@@](O)(C(=O)C(=O)N3CCCC[C@H]3C(=O)O[C@H](/C(C)=C/[C@@H]3CC[C@@H](O)[C@H](OC)C3)[C@H](C)[C@@H](O)CC1=O)[C@H](C)C[C@@H]2OC`, the ΔTm [1] is reported as -0.14 °C, the ΔTm [2] is reported as -0.14 °C and the ΔTm [3] is reported as -0.31 °C. It also gave a ΔTm [4] of 0.01 °C, a ΔTm [5] of -1.81 °C and a ΔTm [6] of -0.2 °C.
In the case of `CCc1c(-c2ccc3[nH]ncc3c2)cnc(N)c1-c1ccc(O)cc1`, the ΔTm [1] is reported as 1.38 °C, the ΔTm [2] is reported as 2.8 °C and the ΔTm [3] is reported as 1.28 °C. The ΔTm [4] was 1.03 °C, the ΔTm [5] was 0.44 °C and the ΔTm [6] was 3.28 °C.
With `COc1ccccc1-c1cc(Nc2cccc(CS(N)(=O)=O)c2)ncn1` the ΔTm [1] was 2.06 °C, the ΔTm [2] was 2.08 °C and the ΔTm [3] was -0.11 °C. The ΔTm [4] was 4.1 °C, the ΔTm [5] was -0.04 °C and the ΔTm [6] was 0.53 °C.
With `Cc1cn([C@@H](C)CC#N)c(=O)c2cc(Cn3nc(C(F)F)cc3Cl)nn12` the ΔTm [1] was 0.12 °C, the ΔTm [2] was -0.57 °C and the ΔTm [3] was -0.18 °C. The ΔTm [4] was -0.66 °C, the ΔTm [5] was 0.18 °C and the ΔTm [6] was -0.51 °C.
With `COc1cc(-c2cncc(-c3ccc(N4CCN(C(C)C)CC4)cc3)c2C)cc(F)c1C(N)=O` the ΔTm [1] was 1.79 °C, the ΔTm [2] was 0.61 °C and the ΔTm [3] was 0.92 °C. For the same molecule, the ΔTm [4] was 1.06 °C, the ΔTm [5] was 0.21 °C and the ΔTm [6] was -0.31 °C.
`Fc1ccc(-c2c3cccc(C(F)(F)F)c3nn2Cc2ccc(F)cc2Cl)cc1` gave a ΔTm [1] of 0.02 °C, a ΔTm [2] of 0.18 °C and a ΔTm [3] of 0.79 °C. It also gave a ΔTm [4] of -1.83 °C, a ΔTm [5] of 0.06 °C and a ΔTm [6] of -1.66 °C.
`Cc1nc2ccc(Cl)cc2c(-c2ccccc2)c1CC(=O)O` showed a ΔTm [1] of 0.63 °C, a ΔTm [2] of 0.84 °C and a ΔTm [3] of 0.35 °C. The ΔTm [4] was 0.14 °C, the ΔTm [5] was 0.28 °C and the ΔTm [6] was 0.17 °C.
`Cn1cc(-c2ccc(-c3cncc(Cl)c3N3CCC4(CCNC4=O)CC3)cc2)cn1` gave a ΔTm [1] of -0.07 °C, a ΔTm [2] of -0.46 °C and a ΔTm [3] of -0.23 °C. It also gave a ΔTm [4] of 6.99 °C, a ΔTm [5] of 0.45 °C and a ΔTm [6] of 1.26 °C.
Molecule `CCN1CCN(Cc2ccc(C(=O)Nc3ccc(C)c(Oc4ccc5c(c4)CC(=O)N5)c3)cc2C(F)(F)F)CC1` has a ΔTm [1] of 12.9 °C, a ΔTm [2] of 0.01 °C and a ΔTm [3] of 0.95 °C. It also gave a ΔTm [4] of 0.8 °C, a ΔTm [5] of 0.26 °C and a ΔTm [6] of -1.25 °C.
In the case of `Cc1cc(-c2ccnc(Nc3cnn(C)c3)n2)ccc1CNC(=O)N1CC(OC(C)C)C1`, the ΔTm [1] is reported as 6.49 °C, the ΔTm [2] is reported as 1.31 °C and the ΔTm [3] is reported as 0.77 °C. For the same molecule, the ΔTm [4] was 0.38 °C, the ΔTm [5] was 0.39 °C and the ΔTm [6] was 8.06 °C.
`CC(C)(c1ccc(OCc2cccc(COc3ccc(C(=N)N)cc3)c2)cc1)c1ccc(O[C@@H]2O[C@H](C(=O)O)[C@@H](O)[C@H](O)[C@H]2O)cc1` showed a ΔTm [1] of -2.82 °C, a ΔTm [2] of -1.86 °C and a ΔTm [3] of -5.29 °C. For the same molecule, the ΔTm [4] was -4.59 °C, the ΔTm [5] was -6.63 °C and the ΔTm [6] was -5.6 °C.
`Cn1cc(-c2cnc3ccc4ccc(CS(=O)(=O)NCc5ccccn5)cc4c(=O)c3c2)cn1` gave a ΔTm [1] of 4.08 °C, a ΔTm [2] of 0.66 °C and a ΔTm [3] of 0.15 °C. For the same molecule, the ΔTm [4] was 1.66 °C, the ΔTm [5] was -0.33 °C and the ΔTm [6] was 5.91 °C.
`CC(=O)c1c(C)c2cnc(Nc3ccc(N4CCN(CCCCNC(=O)COc5cccc6c5C(=O)N(C5CCC(=O)NC5=O)C6=O)CC4)cn3)nc2n(C2CCCC2)c1=O` (configuration not stated) showed a ΔTm [1] of 0.12 °C, a ΔTm [2] of 0.59 °C and a ΔTm [3] of 0.26 °C. For the same molecule, the ΔTm [4] was 0.7 °C, the ΔTm [5] was 0.16 °C and the ΔTm [6] was -0.33 °C.
`Clc1cccc(Nc2nccc(NCCCN3CCOCC3)n2)c1` was tested, and the ΔTm [1] was 1.3 °C, the ΔTm [2] was 1.43 °C and the ΔTm [3] was 0.64 °C. For the same molecule, the ΔTm [4] was 5.39 °C, the ΔTm [5] was 0.32 °C and the ΔTm [6] was 2.47 °C.
Work on `COc1cc(C(=O)NC2CCN(C)CC2)ccc1Nc1ncc(C(F)(F)F)c(NCc2ccc(C)cc2N(C)S(C)(=O)=O)n1` yielded a ΔTm [1] of 0.73 °C, a ΔTm [2] of 0.29 °C and a ΔTm [3] of 1.1 °C. The ΔTm [4] was -0.29 °C, the ΔTm [5] was 3.52 °C and the ΔTm [6] was 5.17 °C.
`Cn1cncc1-c1cn(-c2cccc(C(=O)Nc3cccc(C(F)(F)F)c3)c2)nn1` was tested, and the ΔTm [1] was 7.19 °C, the ΔTm [2] was 0.01 °C and the ΔTm [3] was -7.39 °C. The ΔTm [4] was -0.16 °C, the ΔTm [5] was -8.38 °C and the ΔTm [6] was 1.95 °C.
`Clc1ccccc1C(c1ccccc1)(c1ccccc1)n1ccnc1` was tested, and the ΔTm [1] was -1.2 °C, the ΔTm [2] was -1.88 °C and the ΔTm [3] was -0.72 °C. It also gave a ΔTm [4] of -2.38 °C, a ΔTm [5] of -0.79 °C and a ΔTm [6] of -2.33 °C.
In the case of `CC1(C)CCN(C(=O)C2CN(c3c4c(nc5ccnn35)CCNCC4)C2)C1`, the ΔTm [1] is reported as -0.37 °C, the ΔTm [2] is reported as 0.71 °C and the ΔTm [3] is reported as 0.26 °C. For the same molecule, the ΔTm [4] was -0.71 °C, the ΔTm [5] was 0.08 °C and the ΔTm [6] was -0.02 °C.
`Cc1ccccc1Oc1cc(-n2c(=O)cc(C(F)(F)F)[nH]c2=O)c2ccccc2c1Cl` gave a ΔTm [1] of -0.09 °C, a ΔTm [2] of 0.61 °C and a ΔTm [3] of 0.85 °C. For the same molecule, the ΔTm [4] was -1.52 °C, the ΔTm [5] was -0.82 °C and the ΔTm [6] was -1.95 °C.
